# CYP2C19 act: activators of human cytochrome P450 2C19; recombinant CYP2C19, luciferin-H EGE luminescence; active compounds read high; 0 = fully inhibited enzyme, 1 = untreated enzyme; 96,000 tested, under 10 active; activation factor at 5 µM; P33261; AID 1025;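 active = activation factor of at least 2 at 5 µM in the primary screen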;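 note: 0 = wells with 2.5 mM tranylcypromine and 1 = vehicle-only wells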
# sEH act: increases human soluble epoxide hydrolase activity; P34913; activation, % at 2 µM; 0.04% of 91,000 active; purified human sEH enzymatic activity, activator screen; in the data active = activation above about 37%
# CYP2C9 act: CYP2C9 (human) activation; AID 1024; 1.4% of 96,000 active; activation factor at 5 µM; recombinant CYP2C9, luciferin-H conversion, luminescence; active compounds read high; factor 1 = untreated enzyme, 0 = blocked; P11712;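 active = activation factor of 2 or more for CYP2C9 at a 5 µM dose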;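 note: 0 = sulfaphenazole-blocked wells and 1 = vehicle-only wells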
# Target sequence (P11712 whole entry, looked up): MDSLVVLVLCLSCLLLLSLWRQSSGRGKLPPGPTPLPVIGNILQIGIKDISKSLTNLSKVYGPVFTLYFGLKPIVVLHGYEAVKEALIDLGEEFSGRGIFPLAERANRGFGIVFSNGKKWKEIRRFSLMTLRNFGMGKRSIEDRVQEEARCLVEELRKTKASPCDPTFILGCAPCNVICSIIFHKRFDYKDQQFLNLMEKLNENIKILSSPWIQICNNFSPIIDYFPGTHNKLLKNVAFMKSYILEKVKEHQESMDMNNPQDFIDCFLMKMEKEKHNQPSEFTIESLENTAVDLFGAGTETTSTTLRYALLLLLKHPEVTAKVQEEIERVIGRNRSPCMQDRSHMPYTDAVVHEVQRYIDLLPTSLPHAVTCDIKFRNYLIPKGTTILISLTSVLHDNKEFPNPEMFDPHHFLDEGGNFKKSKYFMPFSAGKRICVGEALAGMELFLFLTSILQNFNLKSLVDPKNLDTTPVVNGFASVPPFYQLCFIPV
# CYP2C9 inh: blocks human cytochrome P450 2C9. 20% of 96,000 active. AID 777. inhibition, % at 5 µM. CYP2C9 Supersomes, luciferin-H conversion, luminescence;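 active = blocking of liver enzyme CYP2C9 beyond about 50% at 5 µM, limit read from the data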
# sEH inhibitor: soluble epoxide hydrolase (human) inhibition; recombinant human sEH enzymatic activity assay; inhibition, % at 2 µM; 0.34% of 91,000 active; AID 707; in the data active = inhibition above about 80%
# CYP2C19 inhib: human CYP2C19 inhibition. CYP2C19 Supersomes, luciferin-H EGE luminescence, 30 min. AID 778. P33261. inhibition, % at 5 µM. 21% of 96,000 active;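 active = CYP2C19 inhibition above a set limit at 5 µM in the primary screen, cut at about 50% in these data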;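 note: plate controls were negative control wells for no effect and 2.5 mM tranylcypromine positive control for full effect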
# * = called active by the depositor; / = no result shown. Sampled rows, rich in hits. Any-hit rate of the full collection: about 27%.
SMILES,CYP2C19 act,sEH act,CYP2C9 act,CYP2C9 inh,sEH inhibitor,CYP2C19 inhib
O=C(NCc1ccco1)c1cnc2ccccn2c1=O,1,/,0.4,55.2*,/,2.1
N#Cc1c(/N=C/C=C/c2ccccc2)sc2c1CCCC2,0.9,-4.2,1.3,-27.0,4.9,13.7
COc1ccc(OC(=O)c2ccc3nsnc3c2)cc1,0.9,10.7,1,0.2,-13.6,11.4
COc1ccc(/C=N/NS(=O)(=O)c2ccccc2)cc1OS(=O)(=O)c1ccc(C)cc1,0.5,12.5,0.1,92.7*,-10.5,52.0*
O=C(CCN1Cc2ccccc2C1)c1ccc2c(c1)OCCO2,0.5,14.0,0.5,51.5*,-15.8,47.8
Cc1ccc(N(CC(=O)N2CCOCC2)S(C)(=O)=O)cc1C,1,0.5,1,2.6,-1.8,-1.1
CC1CCCCC1NC(=O)c1ccc(S(=O)(=O)N2CCCC2)cc1 (stereo unspecified),0.9,-8.6,0.8,20.1,8.9,6.2
CCN(CC)C(=O)C(C)OC(=O)COc1ccc(Cl)cc1C (stereo unspecified),0.6,/,1,-4.1,/,40.3
CC(=O)Nc1cc(C(=O)OC(C(=O)c2ccccc2)c2ccccc2)ccc1C (stereo unspecified),0.4,3.0,0.4,60.1*,-4.5,59.1*
CCOC(=O)COc1c(C=O)cc(Br)cc1OC,0.4,0.6,2*,-98.3,2.3,56.5*
Cc1cc(-c2ccccc2)nc(SCC(=O)c2cccc([N+](=O)[O-])c2)n1,0.6,-0.9,0.3,68.1*,2.7,43.5
CCOCC(=O)Nc1nc(-c2ccccc2)c(CC)s1,1,5.6,0.7,30.8,-3.4,-1.3
N#CCC(CNc1ncc(C(F)(F)F)cc1Cl)OC(=O)c1ccc(Cl)cc1Cl (stereo unspecified),0.7,-1.9,0.5,50.2*,3.6,30.2
O=C(CSC(=S)N1CCCCC1)N1N=CCC1c1ccccc1 (stereo unspecified),0.6,8.2,1,2.0,-9.2,41.6
CCN1CCN(C(=O)c2cnn3c(C(F)F)cc(-c4ccc(C)cc4)nc23)CC1,0.9,-4.5,0.9,10.5,6.8,8.1
COC(=O)C(O)(CC(=O)Nc1ccccc1OC)C(F)(F)F (stereo unspecified),/,10.3,/,/,-7.0,/
O=C(c1ccc2c(c1)OCCCO2)c1cccs1,0.3,-0.5,0.4,59.6*,-1.4,74.4*
CCn1c(SC(=O)NC2CCCCC2)nnc1-c1cccs1,0.5,-76.9,0.8,24.7,76.4,53.0*
O=C(Nc1cccc(Cl)c1)c1ccncc1,0.3,-7.5,0.7,25.4,5.8,67.6*
Cc1ccc(C)c(N(CC(=O)NCCSCc2ccco2)S(C)(=O)=O)c1,0.2,13.1,0.1,88.3*,-13.7,80.9*
O=C(N1CCCC1)N1CCN(c2ncnc3c(-c4ccc(Cl)cc4)nsc23)CC1,1.1,/,1.2,-15.9,/,-11.1
O=C1N2CCSC2=NC1(NS(=O)(=O)c1ccccc1)C(F)(F)F (stereo unspecified),1,-3.6,0.9,10.5,5.2,0.1
CS(=O)(=O)Nc1ccc(Br)cc1C(=O)c1ccccc1,0.1,-1.4,0.1,87.7*,0.5,91.8*
COc1cc(C(=O)Nc2ccc(S(=O)(=O)N3CCc4ccccc43)cc2)cc(OC)c1OC,0.5,-3.2,0.1,91.0*,1.0,49.9
CCn1c2ccccc2c2nnc(SCC(=O)Nc3ncccn3)nc21,1,/,1,-0.5,/,3.3
SMILES,CYP2C19 act,sEH act,CYP2C9 act,CYP2C9 inh,sEH inhibitor,CYP2C19 inhib
COCCCNC(=O)COc1ccc(Cl)c(C)c1,0.2,/,1.1,-6.0,/,83.7*
CCCN(Cc1ccccc1)S(=O)(=O)c1ccc(N2C(=O)CCC2=O)cc1,0.8,-0.5,0.6,42.1,-0.2,24.1
COc1ccc(C)cc1S(=O)(=O)N(CC(=O)Nc1cccc([N+](=O)[O-])c1)c1cc(C)cc(C)c1,1,2.6,0.1,92.8*,-2.6,-1.7
O=C(CN(C1CCCCC1)S(=O)(=O)c1ccc(Cl)cc1)NCc1cccnc1,0,-1.6,0.1,92.4*,2.0,100.1*
CCCN1C(=O)c2ccc(C(=O)Nc3nccs3)cc2C1=O,0.9,-6.4,0.9,9.8,6.0,8.5
CCOC(=O)CNS(=O)(=O)c1ccc(S(=O)(=O)N2CCCC2)cc1,1,12.7,0.9,14.7,-14.5,2.9
COc1ccc(C2C(C(N)=O)=C(C)Nc3nc(-c4ccccc4)nn32)cc1OC (stereo unspecified),0.7,-10.9,0.9,7.0,9.5,34.2
CC(=O)Nc1ccc(Nc2ncnc3c2cnn3-c2ccc(C)cc2C)cc1,0.5,6.7,0.5,51.6*,-4.5,54.3*
Clc1cccc(CSc2nnc(-c3cccnc3)n2Cc2ccco2)c1,0.2,12.6,0.4,64.9*,-13.0,81.3*
CCn1cnc2sc(C)c(C)c2c1=O,0.9,-0.9,0.9,12.2,2.1,12.2
COCCCn1c(C2CCCCC2)nc2oc3cc(OC)ccc3c(=O)c2c1=O,0.5,12.4,0.3,70.1*,-10.7,51.9*
Cc1ccc(S(=O)(=O)c2c(N)n(Cc3ccco3)c3nc4ccccc4nc23)cc1,0.6,4.4,0.3,68.6*,-4.9,36.4
Cc1ccc(OCC(=O)N2CC3(C)CC2CC(C)(C)C3)cc1 (stereo unspecified),/,7.0,/,/,-1.1,/
OC1CCN(c2c3c(nc4cc(-c5cccc(F)c5)nn24)CCCC3)CC1,0.7,/,0.6,42.2,/,28.9
O=c1c(F)cn(C2CCCO2)c(=O)n1Cc1c(F)cccc1Cl (stereo unspecified),0.1,-19.4,0.8,15.7,23.5,92.1*
O=C(CN1CCOc2ccccc21)NCc1ccco1,0.5,7.0,0.6,40.9,-8.4,46.2
O=C(CNC(=O)c1ccco1)NCC(=O)OCc1ccc(Cl)cc1,1,-4.7,0.5,46.8,6.0,-0.5
COc1ccc(-n2c(=O)c3ccccc3n(Cc3ccc(F)cc3)c2=O)cc1OC,0.9,1.6,1.1,-6.3,0.7,8.4
CCOC(=O)C1(CCC(C)C)CC(CSc2nc3ccccc3[nH]2)OC1=O (stereo unspecified),0.9,1.1,0.4,57.5*,-4.2,14.5
CCOc1ccc(OCc2ccc(C(=O)N3CCCC3)o2)cc1,0.6,-3.0,0.4,57.2*,1.4,39.4
COc1ccccc1N/C(=N/S(=O)(=O)c1ccc(Cl)cc1)c1ccccc1,0.3,7.7,0.5,45.8,-7.6,73.3*
O=C(CCCCn1c(=O)c2ccccc2n(CC(=O)Nc2ccccc2)c1=O)NCc1ccco1,1,-0.9,0.5,46.5,3.2,-2.8
Cc1ccc(S(=O)(=O)NC(CC(=O)O)c2ccco2)cc1 (stereo unspecified),0.7,3.5,1.1,-5.9,-4.6,29.0
CCOc1ccc(OCC)c(S(=O)(=O)NCc2ccc3c(c2)OCO3)c1,0,-7.9,0.1,91.9*,11.7,100.1*
Cc1onc(-c2ccccc2Cl)c1C(=O)Nc1c(C)n(C)n(-c2ccccc2)c1=O,1,/,1,-3.4,/,0.2
CCCc1nc2ccc(NC(=O)c3ccco3)cc2c(=O)n1Cc1ccccc1Cl,/,-1.6,/,/,2.9,/
CCOC(=O)N1CCC(N2C(=O)c3ccccc3C2=O)CC1,0.8,/,0.6,43.5,/,15.9
c1coc(CN=C2NC(=NCc3ccco3)c3ccccc32)c1,0.4,11.8,0.6,39.7,-13.2,55.2*

# Bioassay records deposited in PubChem BioAssay by several laboratories.
